Calls of active or inactive are those of the source. The call rests on the fitted dose curve; in most records, active means well fitted curve in the direction sought with a large enough effect in the repeat runs; inconclusive means weak or mixed curves; inactive means flat fitted curve, though single readings scatter.
Test: qHTS assay to test for compound auto fluorescence at 535 nm (green) in HepG2 cells (AID 720675)
Settings: green autofluorescence 485/535 nm, 1 h; series mostly up to 91.3 µM
Text: National Center for Advancing Translational Sciences [NCATS]
NIH Chemical Genomics Center [NCGC]
U.S. Environmental Protection Agency [EPA]
National Institutes of Environmental Health Sciences [NIEHS]
National Toxicology Program [NTP]
U.S. Food and Drug Administration [FDA]
Compound auto fluorescence often interferes with screening of the compound library against various biological targets and signaling pathways. Some of these compounds may have fluorophoric properties. Such properties may interfere with the assay outputs resulting in false positives and/or negatives. To decrease such complications and ensure the compound activities are relevant in terms of biological response, the Tox21 10K compound library was screened for auto fluorescence.
From the fluorophores used as reporter signals in our screening assays, the auto fluorescence equivalencies of compounds against three fluorophores have been evaluated: Triamterene, Fluorescein and Rose Bengal sodium for blue, green and red fluorescence, respectively. The fluorescence intensities were measured using Excitation/Emission wavelengths at 405/460nm, 485/535nm and 540/590nm for blue, green and red labels, respectively. This assay includes the green fluorescence data.
Tox21 Assay Protocol Summary:
2,000 HepG2 cells in 5 uL of culture medium (MEM containing 10% FBS) per well were dispensed into black wall/clear bottom 1536-well plates using a Multidrop Combi Dispenser (ThermoFisher Scientific, Waltham, MA). The assay plates were incubated overnight at 37 C to allow cell attachment to the well bottom, followed by the transfer of 23 nL compound or DMSO vehicle by a pintool work station (Kalypsys , San Diego, CA). After the assay plates were incubated for 1 hr at 37 C and 5% CO2, fluorescence intensities in the assay plates were measured by an Envision (PerkinElmer, Shelton, CT) plate reader using three labels for measuring blue, green and red fluorescence at […] 460, 535 and 590 nm respectively.
For `OC(CCN1CCCC1)(c1ccccc1)C1CCCCC1` (stereo not given), the fluorescence, % of fluorescein control was 0.0313% [at 18.6 µM] (inactive).
With `O=[N+]([O-])c1cc(C2CCCCC2)c(O)c([N+](=O)[O-])c1` the outcome was “inactive”.
In the case of `Cc1cccc(N(C)C(=S)Oc2ccc3c(c2)CCC3)c1`, the outcome is reported as “inactive”.
For `Cc1ccccc1S`, the outcome was “inactive”.
With `Cc1ccc(C(C)(C)O)cc1` the outcome was “inactive”.
In the case of `Oc1cccc(O)c1O`, the outcome is reported as “inactive”.
In the case of `O=C1NC(=O)c2cc([N+](=O)[O-])ccc21`, the outcome is reported as “inactive”.
For `OCCN1CCN(CCCN2c3ccccc3Sc3ccc(Cl)cc32)CC1`, the fluorescence, % of fluorescein control was 0.0508% [at 18.6 µM] (inactive).
In the case of `CC1CC(C)C(=O)C1=O` (stereo not given), the outcome is reported as “inactive”.
For `O=C=Nc1ccc(Cl)c(Cl)c1`, the outcome was “inactive”.
For `CCOc1ccc(Cc2nccc3cc(OCC)c(OCC)cc23)cc1OCC`, the fluorescence, % of fluorescein control was 0.127% [at 18.6 µM] (inactive).
For `C(=C\c1ccccc1)/c1ccccc1`, the outcome was “inactive”.
With `C[C@@]12CCC[C@H]1[C@@H]1CC[C@H]3C[C@@H](O)CC[C@]3(C)[C@H]1CC2` the outcome was “inactive”.
For `CCOC(=O)c1ccc(I)cc1`, the outcome was “inactive”.
In the case of `CCOC(=O)c1ccc(OCCN2C[C@H](O)[C@@H](O)[C@H](O)[C@H]2CO)cc1`, the outcome is reported as “inactive”.
With `CCCCCCCCCCCCCCN(CCO)CCO` the outcome was “inactive”.
With `Oc1cc2c(cc1O)[C@H]1c3ccc(O)c(O)c3OC[C@@]1(O)C2` the outcome was “inactive”.
In the case of `CC(=O)Oc1ccc([N+](=O)[O-])cc1CCl`, the outcome is reported as “inactive”.
For `O=c1[nH]c2ccc(Cl)cc2o1`, the outcome was “inactive”.
With `O=c1cc(-c2ccccc2)oc2cc(O)cc(O)c12` the outcome was “inactive”.
With `CN(C(=O)CN(CCO)CC(=O)N(C)C(C)(C)Cc1ccccc1)C(C)(C)Cc1ccccc1` the fluorescence, % of fluorescein control was -0.0053% [at 18.6 µM] (inactive).
For `CCOC(=O)/C=C/C(=O)OCC`, the outcome was “inactive”.
In the case of `C/C=C/C=C/C=O`, the outcome is reported as “inactive”.
In the case of `CC1=Nc2ccc3ccccc3c2C1(C)C`, the outcome is reported as “inactive”.
For `CCCCCC[C@@H](O)C/C=C\CCCCCCCC(=O)OCC(O)CO` (stereo not given in full), the outcome was “inactive”.
In the case of `CN1C(C(=O)Nc2ccccn2)=C(O)c2sccc2S1(=O)=O`, the fluorescence, % of fluorescein control is reported as 0.0319% [at 18.6 µM] (inactive).
For `CCC(=O)C1CC(C(C)C)CC=C1C` (stereo not given), the outcome was “inactive”.
For `CC(=O)OCC(=O)NCCCOc1cccc(CN2CCCCC2)c1`, the outcome was “inactive”.
For `NNC(=O)CP(=O)(c1ccccc1)c1ccccc1`, the outcome was “inactive”.
With `Oc1cccc(Nc2ccccc2)c1` the outcome was “inactive”.
With `Nc1nc2ccc([N+](=O)[O-])cc2s1` the outcome was “inactive”.
In the case of `CC(=O)NC1(c2cccc(F)c2)CCN(CC[C@@]2(c3ccc(Cl)c(Cl)c3)CN(c3ccccc3)C(=O)CO2)CC1`, the outcome is reported as “inactive”.
In the case of `c1ccc2sc(SN(C3CCCCC3)C3CCCCC3)nc2c1`, the outcome is reported as “inactive”.
For `O=C(/C=C/c1ccc(O)c(O)c1)O[C@@H]1C[C@@](OC(=O)/C=C/c2ccc(O)c(O)c2)(C(=O)O)C[C@@H](O)[C@@H]1O`, the outcome was “inactive”.
For `CCOc1cccc(-n2cc(C(=O)N3CCN(c4cc(C(=O)O)c5ccccc5c4)CC3)nc2-c2ccc(C)cc2)c1`, the outcome was “inactive”.
In the case of `COc1cc(C(=O)NC2CCN(C)CC2)ccc1Nc1ncc2c(n1)N(C1CCCC1)CC(F)(F)C(=O)N2C`, the outcome is reported as “inactive”.
For `O=C(O)c1ccc(OCCCOc2ccc(C(=O)O)cc2)cc1`, the outcome was “inactive”.
In the case of `CCC1CO1` (stereo not given), the outcome is reported as “inactive”.
With `CCCCOc1ccc(OCCCN2CCOCC2)cc1` the fluorescence, % of fluorescein control was -0.0009% [at 18.6 µM] (inactive).
In the case of `COc1cc(N)c(Cl)cc1C(=O)NC1CCN(CCCOc2ccc(F)cc2)CC1OC` (stereo not given), the fluorescence, % of fluorescein control is reported as -0.0882% [at 18.6 µM] (inactive).

From PubChem BioAssay (Tox21)
On the % scale 0 is the no-effect control and ±100 the full control effect.
